We go through seven sequences from paper PMC7862700, “An all-to-all approach to the identification of sequence-specific readers for epigenetic DNA modifications on cytosine”.

Holding throughout (test): DAPPL (digital affinity profiling via proximity ligation, sequencing); 10 mM Tris-HCl pH 7.5, 50 mM NaCl, 1 mM DTT, 4% glycerol, room temperature, 30 min; GST-TFs on glutathione beads, 16-mer random dsDNA library, 0.1% formaldehyde crosslink after washing; high values mean tight binding
Holding throughout (conditions): protein: recombinant; tags: N-terminal GST; dsDNA, one strand shown

One assay addresses T1, ERF (Homo sapiens, UniProt P50548 1-548).
T1 sequence: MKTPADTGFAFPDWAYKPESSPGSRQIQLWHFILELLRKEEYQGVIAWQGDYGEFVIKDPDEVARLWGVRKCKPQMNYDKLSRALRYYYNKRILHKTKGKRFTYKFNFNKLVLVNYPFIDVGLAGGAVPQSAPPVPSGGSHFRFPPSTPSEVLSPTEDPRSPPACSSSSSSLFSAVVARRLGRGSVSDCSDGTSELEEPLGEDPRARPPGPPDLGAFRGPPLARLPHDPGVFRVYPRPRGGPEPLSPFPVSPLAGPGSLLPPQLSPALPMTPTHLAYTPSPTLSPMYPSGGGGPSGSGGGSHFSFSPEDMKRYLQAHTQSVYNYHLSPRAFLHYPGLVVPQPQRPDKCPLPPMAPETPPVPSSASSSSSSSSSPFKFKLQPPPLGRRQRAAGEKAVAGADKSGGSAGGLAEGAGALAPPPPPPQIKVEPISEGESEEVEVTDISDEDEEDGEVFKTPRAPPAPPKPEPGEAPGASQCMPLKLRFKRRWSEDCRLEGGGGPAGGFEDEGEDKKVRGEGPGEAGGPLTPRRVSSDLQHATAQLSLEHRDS
Put shortly: (§1)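 Binding signal is each hexamer's read frequency for a factor divided by its frequency in the tag-only sample. The factors were GST-fused human transcription factors from yeast, captured on glutathione beads, DNA-barcoded and pooled with that sample. Pools were incubated with 200 nmole of a random double-stranded 16-mer DNA library in Tris/NaCl/DTT/glycerol buffer at room temperature for 30 min, then washed, crosslinked with 0.1% formaldehyde, proximity-ligated with BsaI/T4 ligase (1 h, 37 °C), PCR-amplified and sequenced on an Illumina NextSeq500.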

The target in the next assay is T2, ETV3L (Homo sapiens, UniProt Q6ZN32 1-361).
T2 sequence: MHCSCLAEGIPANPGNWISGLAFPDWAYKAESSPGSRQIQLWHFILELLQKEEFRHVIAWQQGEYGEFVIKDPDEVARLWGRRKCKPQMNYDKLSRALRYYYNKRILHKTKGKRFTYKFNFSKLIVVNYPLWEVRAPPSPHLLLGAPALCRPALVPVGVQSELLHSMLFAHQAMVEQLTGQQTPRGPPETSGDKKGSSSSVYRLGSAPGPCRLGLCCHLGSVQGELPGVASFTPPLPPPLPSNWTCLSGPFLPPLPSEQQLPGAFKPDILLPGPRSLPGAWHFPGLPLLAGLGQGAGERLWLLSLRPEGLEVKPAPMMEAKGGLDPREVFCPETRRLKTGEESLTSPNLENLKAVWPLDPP
Put shortly:
as §1

Another assay addresses T3, ETS2 (Homo sapiens, UniProt P15036 1-469).
T3 sequence: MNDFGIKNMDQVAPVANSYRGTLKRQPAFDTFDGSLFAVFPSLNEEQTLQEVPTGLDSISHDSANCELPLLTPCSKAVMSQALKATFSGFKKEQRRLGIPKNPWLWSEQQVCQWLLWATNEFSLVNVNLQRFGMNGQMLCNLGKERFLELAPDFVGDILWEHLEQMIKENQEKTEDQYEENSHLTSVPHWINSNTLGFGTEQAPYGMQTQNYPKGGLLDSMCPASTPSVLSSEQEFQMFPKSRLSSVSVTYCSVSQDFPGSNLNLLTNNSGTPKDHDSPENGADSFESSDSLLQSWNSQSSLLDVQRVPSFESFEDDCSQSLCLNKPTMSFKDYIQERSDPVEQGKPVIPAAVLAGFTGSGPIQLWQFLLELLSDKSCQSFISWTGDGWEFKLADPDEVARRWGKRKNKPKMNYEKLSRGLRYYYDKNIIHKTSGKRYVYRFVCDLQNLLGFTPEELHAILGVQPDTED
Put shortly:
as §1

Another assay deals with T4, SPDEF (Homo sapiens, UniProt O95238 1-335).
T4 sequence: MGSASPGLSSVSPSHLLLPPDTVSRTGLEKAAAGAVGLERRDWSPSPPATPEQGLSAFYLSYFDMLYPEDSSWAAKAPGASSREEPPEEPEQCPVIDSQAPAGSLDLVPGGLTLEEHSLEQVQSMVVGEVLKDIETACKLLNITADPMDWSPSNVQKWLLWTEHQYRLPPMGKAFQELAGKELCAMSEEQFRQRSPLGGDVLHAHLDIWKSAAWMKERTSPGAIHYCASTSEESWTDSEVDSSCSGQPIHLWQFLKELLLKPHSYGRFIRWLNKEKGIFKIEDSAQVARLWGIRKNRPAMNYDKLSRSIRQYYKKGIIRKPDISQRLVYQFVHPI
Put shortly: as §1

Another assay addresses T5, ETV7 (Homo sapiens, UniProt Q9Y603 1-341).
T5 sequence: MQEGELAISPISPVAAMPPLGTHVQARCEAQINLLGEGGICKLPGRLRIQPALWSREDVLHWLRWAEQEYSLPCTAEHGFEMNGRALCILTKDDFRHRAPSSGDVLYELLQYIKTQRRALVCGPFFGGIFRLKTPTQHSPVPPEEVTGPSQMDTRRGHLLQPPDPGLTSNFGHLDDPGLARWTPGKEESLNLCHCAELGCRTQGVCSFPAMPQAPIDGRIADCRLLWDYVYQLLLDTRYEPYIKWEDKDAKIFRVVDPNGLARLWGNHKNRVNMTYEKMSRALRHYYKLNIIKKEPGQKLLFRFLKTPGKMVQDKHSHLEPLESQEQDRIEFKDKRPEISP
Put shortly:
as §1

Another assay addresses T6, ELF5 (Homo sapiens, UniProt Q9UKW6-2 1-255).
T6 sequence: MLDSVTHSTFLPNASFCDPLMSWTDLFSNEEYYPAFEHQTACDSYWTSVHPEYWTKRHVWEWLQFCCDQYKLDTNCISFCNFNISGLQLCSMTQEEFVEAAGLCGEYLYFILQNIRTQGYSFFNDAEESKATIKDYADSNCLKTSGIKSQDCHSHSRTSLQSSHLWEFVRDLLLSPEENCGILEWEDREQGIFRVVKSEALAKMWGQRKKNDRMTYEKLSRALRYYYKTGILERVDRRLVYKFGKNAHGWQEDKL
The method in brief:
as §1

The next assay addresses T7, ETV3 (Homo sapiens, UniProt P41162-2 1-143).
T7 sequence: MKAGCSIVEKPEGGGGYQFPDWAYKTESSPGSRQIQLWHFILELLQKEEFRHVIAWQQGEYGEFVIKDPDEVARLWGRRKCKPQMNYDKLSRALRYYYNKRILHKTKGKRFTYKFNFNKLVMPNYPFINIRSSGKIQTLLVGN
The method in brief: as §1

The next assay has as its target ETV6 (Homo sapiens, UniProt P41212 1-452). The method in brief:
as §1

Sequence of ETV6 (P41212 whole entry): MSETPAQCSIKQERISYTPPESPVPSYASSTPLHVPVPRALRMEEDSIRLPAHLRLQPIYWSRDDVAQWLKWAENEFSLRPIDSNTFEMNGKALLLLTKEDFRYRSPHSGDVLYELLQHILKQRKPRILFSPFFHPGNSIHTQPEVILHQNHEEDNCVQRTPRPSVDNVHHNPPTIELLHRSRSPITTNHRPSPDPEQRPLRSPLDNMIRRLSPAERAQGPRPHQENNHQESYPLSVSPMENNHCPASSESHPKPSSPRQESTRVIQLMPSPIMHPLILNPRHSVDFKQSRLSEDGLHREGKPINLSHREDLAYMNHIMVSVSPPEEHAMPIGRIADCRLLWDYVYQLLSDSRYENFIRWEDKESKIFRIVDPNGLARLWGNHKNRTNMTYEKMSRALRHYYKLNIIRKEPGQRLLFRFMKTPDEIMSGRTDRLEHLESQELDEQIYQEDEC

In the case of TTCTAC, the binding signal in the assay with ERF was 1.7 fold enrichment (6-mer frequency, TF over GST control); with ETV3L it was 1.51 fold enrichment (6-mer frequency, TF over GST control); in the assay with ETS2 it was 1.62 fold enrichment (6-mer frequency, TF over GST control); with SPDEF, 1.5 fold enrichment (6-mer frequency, TF over GST control); with ETV7, 1.54 fold enrichment (6-mer frequency, TF over GST control); in the assay with ELF5, 1.54 fold enrichment (6-mer frequency, TF over GST control). Moreover, the binding signal in the assay with ETV3 is 1.41 fold enrichment (6-mer frequency, TF over GST control); with ETV6 it was 1.49 fold enrichment (6-mer frequency, TF over GST control).

Turning to CTCCCG, the binding signal was 1.42 fold enrichment (6-mer frequency, TF over GST control) in the assay with ERF; 1.43 fold enrichment (6-mer frequency, TF over GST control) in the assay with ETV3L; 1.52 fold enrichment (6-mer frequency, TF over GST control) with ETS2; 1.65 fold enrichment (6-mer frequency, TF over GST control) with SPDEF; 1.73 fold enrichment (6-mer frequency, TF over GST control) in the assay with ETV7; 1.74 fold enrichment (6-mer frequency, TF over GST control) with ELF5. The binding signal in the assay with ETV3 was 1.53 fold enrichment (6-mer frequency, TF over GST control); in the assay with ETV6, 1.57 fold enrichment (6-mer frequency, TF over GST control).

Regarding AACCCT, the binding signal with ERF is 1.17 fold enrichment (6-mer frequency, TF over GST control); with ETV3L, 1.24 fold enrichment (6-mer frequency, TF over GST control); with ETS2, 1.26 fold enrichment (6-mer frequency, TF over GST control); with SPDEF, 1.17 fold enrichment (6-mer frequency, TF over GST control); with ETV7, 1.24 fold enrichment (6-mer frequency, TF over GST control); with ELF5 it was 1.28 fold enrichment (6-mer frequency, TF over GST control). In addition, the binding signal was 1.27 fold enrichment (6-mer frequency, TF over GST control) with ETV3 and 1.33 fold enrichment (6-mer frequency, TF over GST control) with ETV6.

For GACTTC, the binding signal with ERF is 2.25 fold enrichment (6-mer frequency, TF over GST control); with ETV3L, 2.41 fold enrichment (6-mer frequency, TF over GST control); with ETS2, 2.58 fold enrichment (6-mer frequency, TF over GST control); with SPDEF it was 2.13 fold enrichment (6-mer frequency, TF over GST control); in the assay with ETV7, 2.2 fold enrichment (6-mer frequency, TF over GST control); in the assay with ELF5, 2.99 fold enrichment (6-mer frequency, TF over GST control). For the same sequence, the binding signal was 2.6 fold enrichment (6-mer frequency, TF over GST control) with ETV3 and 2.64 fold enrichment (6-mer frequency, TF over GST control) in the assay with ETV6.

AAAATA: the binding signal with ERF was 1.27 fold enrichment (6-mer frequency, TF over GST control); with ETV3L it was 1.14 fold enrichment (6-mer frequency, TF over GST control); with ETS2, 1.24 fold enrichment (6-mer frequency, TF over GST control); with SPDEF, 1.06 fold enrichment (6-mer frequency, TF over GST control); with ETV7, 1.22 fold enrichment (6-mer frequency, TF over GST control); in the assay with ELF5, 1.2 fold enrichment (6-mer frequency, TF over GST control). Besides, the binding signal was 1.13 fold enrichment (6-mer frequency, TF over GST control) with ETV3 and 1.25 fold enrichment (6-mer frequency, TF over GST control) with ETV6.

In the case of GCTCAC, the binding signal in the assay with ERF was 1.58 fold enrichment (6-mer frequency, TF over GST control); in the assay with ETV3L, 1.57 fold enrichment (6-mer frequency, TF over GST control); in the assay with ETS2 it was 1.43 fold enrichment (6-mer frequency, TF over GST control); with SPDEF, 1.42 fold enrichment (6-mer frequency, TF over GST control); in the assay with ETV7 it was 1.4 fold enrichment (6-mer frequency, TF over GST control); with ELF5, 1.49 fold enrichment (6-mer frequency, TF over GST control). The binding signal was 1.47 fold enrichment (6-mer frequency, TF over GST control) with ETV3 and 1.45 fold enrichment (6-mer frequency, TF over GST control) in the assay with ETV6.

Consider ATTAAT, for which the binding signal is 1.25 fold enrichment (6-mer frequency, TF over GST control) in the assay with ERF; 1.18 fold enrichment (6-mer frequency, TF over GST control) in the assay with ETV3L; 1.27 fold enrichment (6-mer frequency, TF over GST control) with ETS2; 1.23 fold enrichment (6-mer frequency, TF over GST control) with SPDEF; 1.21 fold enrichment (6-mer frequency, TF over GST control) in the assay with ETV7; 1.18 fold enrichment (6-mer frequency, TF over GST control) with ELF5. Further, the binding signal is 1.25 fold enrichment (6-mer frequency, TF over GST control) with ETV3 and 1.3 fold enrichment (6-mer frequency, TF over GST control) with ETV6.
